# According to PubChem BioAssay AID1572 (National Center for Advancing Translational Sciences (NCATS), 2009):
# Records with an inconclusive call do not appear. Activity calls are given as the source filed them. Calls follow the shape of the dose curve; as a rule, active = well fitted curve in either direction with a large enough effect; inconclusive = small, poorly fitted or top-dose-only effect; inactive = flat fitted curve, though single readings scatter.
# Assay: Total Fluorescence Confirmation Counterscreen for Inhibitors of the Interaction of Thyroid Hormone Receptor and Steroid Receptor Coregulator 2
# Conditions: Texas Red total fluorescence, TRbeta/SRC2 FP artifact counterscreen; series mostly up to 92.2 µM; total fluorescence change, both ways: at the top concentration
# Text: NIH Molecular Libraries Probe Production Network [MLPCN] NIH Chemical Genomics Center [NCGC] MLPCN Grant: DK058080 Assay Provider: R. Kip Guy, St. Jude Children's Research Hospital NCGC Assay Overview: Thyroid receptor (TR) regulates many homeostatic processes including basal metabolism, cardiovascular function, body weight, and lipid trafficking. TR modulators are potential therapeutics for obesity and hyperlipidemias but current thyroid analogs have undesirable side effects, particularly cardiac stimulation. To identify inhibitors that specifically prevent the interaction of TR with the steroid receptor coregulator 2 (SRC2), a fluorescence polarization assay was screened. This assay detects interaction of the ligand-binding domain of human TRbeta with a Texas Red labeled SRC2 peptide, corresponding to a 20 amino acid region of the nuclear receptor interaction domain (Arnold et al., 2006). Total fluorescence (555 nm excitation and 632 nm emission) was measured to identify potential fluorescent and light absorbing compounds. Such compounds may be artifacts that interfere with the fluorescence polarization assay. This assay is a confirmation assay for AID 1479. Arnold, L. A.; Estebanez-Perpina, E.; Togashi, M.; Shelat, A.; Ocasio, C. A.; McReynolds, A. C.; Nguyen, P.; Baxter, J. D.; Fletterick, R. J.; Webb, P.; Guy, R. K. A high-throughput screening method to identify small molecule inhibitors of thyroid hormone receptor coactivator binding. Sci STKE 2006, p 13.
# NCGC Assay Protocol Summary: For screening, 5 uL/well 0.6 uM TRbeta and 20 nM SRC2 Texas Red in protein buffer (20mM Tris hydrochloride, 100mM NaCl, 10% glycerol, 1mM EDTA, 0.01% NP-40, 1mM DTT, 1uM T3 and 5% DMSO) was dispensed into black solid 1536-well plates (Grenier) using a solenoid-based dispenser. Following transfer of 23 nL compound or DMSO vehicle by a pin tool, the plates were centrifuged 15 s at 1000 RPM and incubated 5 hr at ambient temperature. The plates were read by an Envision (Perkin Elmer) to detect fluorescence polarization of SRC2 Texas Red (555 nm excitation and 632 nm emission). Data were normalized to unbound (all components except TRbeta) and bound SRC2 Texas Red controls. Total fluorescence (TF) was calculated as follows: TF = S + 2P where S and P are fluorescence readings in the parallel and perpendicular channels, respectively. In this assay, we provide % activity data for each concentration as well as potencies for the active compounds.
SMILES,"total fluorescence change, both ways",Potency
O=c1[nH]c(Nc2ccc(F)cc2)cc2ccccc12,3.63% (inactive),–
COc1cc(C(c2c(C)[nH][nH]c2=O)c2c(C)[nH][nH]c2=O)ccc1OC(=O)c1ccccc1OC,2.7% [at 184 µM] (inactive),–
CCOC(=O)c1cnc2nc(NCc3ccc(OC)c(OC)c3)[nH]n2c1=O,6.28% (inactive),–
CCOc1ccc(C2=Cc3cc(OC)c(OC)cc3C(=C(Cl)Cl)O2)cc1,-0.317% (inactive),–
Cc1cc(C)cc(OCC(=O)NCCc2nc3ccccc3[nH]2)c1,6.66% [at 184 µM] (inactive),–
CCCCCCN=CC1=C(O)CC(C)(C)CC1=O,3.03% (inactive),–
CCC(CNc1cc(OC)cc2cccnc12)NC1CCCCC1 (stereo not given),26.9% (inactive),–
Nc1c(C(=O)NCc2ccco2)c2nc3ccccc3nc2n1CCc1ccccc1,2.3% (inactive),–
COc1ccc(C(=O)/C=C/Nc2ccc(S(=O)(=O)Nc3ncccn3)cc2)cc1,8.18% (inactive),–
O=C1CCCC(O)=C1N=Nc1cccc(S(=O)(=O)N2CCOCC2)c1,5.17% (inactive),–
COc1cc(NC(C)CCCN)c2ncccc2c1 (stereo not given),2.44% [at 184 µM] (inactive),–
CCCCOc1ccc(C(=O)CCN2CCCCC2)cc1,6.86% (inactive),–
Cc1cccc(S(=O)(=O)c2cn(Cc3ccccc3)c3cc(N4CCC(C)CC4)c(F)cc3c2=O)c1,5.69% [at 184 µM] (inactive),–
CC(NC(=O)Nc1ccc(O)cc1)(C(F)(F)F)C(F)(F)F,-1.5% (inactive),–
CC(=O)NC1N=C(C)N(c2ccccc2)C1=O (stereo not given),9.72% (inactive),–
Cc1cccc(Cn2c(C(=O)OC(C)C)cc3c2ccn3C)c1,2.46% (inactive),–
CCOC(=O)C(NC(=O)Nc1ccc(O)cc1)(c1ccccc1)C(F)(F)F (stereo not given),6.83% (inactive),–
COC(=O)/C(=C/Nc1ccc(O)cc1)[N+](=O)[O-],4.79% (inactive),–
CCC(NC(=O)Nc1ccc(O)cc1)(C(F)(F)F)C(F)(F)F,8.48% (inactive),–
Cc1ccc(-c2nc(S(=O)(=O)c3ccc(F)cc3)c(SCC(=O)NCC3CCCO3)o2)cc1 (stereo not given),-10.4% (inactive),–

SMILES,"total fluorescence change, both ways",Potency
CCc1ccc2c(c1)c1nc(C)sc1n2CC,0.366% (inactive),–
O=C(/C=C/c1ccco1)NC(=S)Nc1cc(C(F)(F)F)ccc1N1CCOCC1,11% (inactive),–
CS(=O)(=O)c1ccc(C(=O)OCC(=O)NC(=O)C2CCCCC2)cc1[N+](=O)[O-],-3.18% (inactive),–
C/C(=C\C(=O)c1ccccc1)Nc1ccc(O)cc1,0.528% (inactive),–
Nc1cc(N)c(OCC(F)(F)F)cc1OCC(F)(F)F,7.18% (inactive),–
Cc1cc2c(NC(=O)Nc3ccccc3)cccc2nn1,7.45% (inactive),–
COn1c2c(c3c4nonc4ccc31)CCCC2,5.67% (inactive),–
C=CCSc1nnc2n(-c3ccccc3OC)c(=O)c3c4c(sc3n12)CCC4,3.26% (inactive),–
Cc1[nH][nH]c(=O)c1C(c1ccc(-c2ccc(Cl)c(Cl)c2)o1)c1c(C)[nH][nH]c1=O,2.21% (inactive),–
Nc1cc(-c2ccncc2)c[nH]c1=O,–,inactive
O=C(Nc1nc2ccc(Cl)cc2s1)c1ccc(N2CCCCC2)c([N+](=O)[O-])c1,2.3% (inactive),–
CS(=O)(=O)c1ccc(C(=O)OCC(=O)NC23CC4CC(CC(C4)C2)C3)cc1[N+](=O)[O-],5.22% (inactive),–
Cc1ccc(OC(=S)Nc2ccc(O)cc2)cc1,-1.98% (inactive),–
COc1ccc(CN2C(=O)Cc3c2nc(N)c2c(N)nc(N4CCCCC4)c(C#N)c32)cc1,1.08% (inactive),–
O=C(O)/C=C/C(=O)Nc1ccc(OC(F)(F)F)cc1Br,10.6% (inactive),–
O=C(O)C1C2C=CC(O2)C1C(=O)Nc1ccc(S(=O)(=O)N2CCc3ccccc32)cc1 (stereo not given),9.53% (inactive),–
Cc1nc2ccccc2n2c(O)c(CC(=O)O)cc12,–,31.6 µM [fluorescent] (active)
Cn1cc(/C=C2\SC(=S)N(NC(=O)c3ccccc3)C2=O)c2ccccc21,–,70.8 µM [fluorescent] (active)
O=C(NNc1cc(N2CCOCC2)nc(N2CCOCC2)n1)c1ccc(Cl)c(Cl)c1,–,39.8 µM [quencher] (active)
CCCc1cc(=O)[nH]c(=S)[nH]1,-2% (inactive),–
